TGFb inhibitor: inhibitors of TGF-b signaling; Potency, µM (highest dose often 46.1 µM), actives largely listed as inhibitors; 1.2% of 410,000 active; HepG2 CAGA-GFP TGF-b/SMAD3 reporter, GFP fluorescence, 18 h; TGF-beta stimulated, 500 pg/mL final; further: nearly all actives have a fitted effect of over 65% in size
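HEPG2 CAGA-GFP cells (1000/well, DMEM with 1% FBS) were pre-incubated 2 h at 37 degrees C, given compound by pin tool, then stimulated with TGF-beta at 500 pg/mL final for 18 h before per-cell GFP fluorescence imaging.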
ATXN2 expr inh: inhibitors of ATXN2 expression; HEK-293 ATXN2-luciferase reporter, luminescence, 24 h; Potency, µM (highest dose often 57 µM), hits mostly inhibitors; 0.72% of 360,000 active; further: nearly all actives have a fitted effect of over 55% in size
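ATXN2-luciferase reporter cells (luciferase flanked by upstream and downstream ATXN2 gene portions) were treated 24 h at 37 °C with compounds at up to 57 uM. SteadyGlo luminescence gave expression; GF-AFC fluorescence gave viability.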
GLP1R ag: agonists of human GLP-1 receptor. P43220. HEK293 GLP-1R CRE-luciferase, luminescence, 4-6 h; cells express a hypersensitive GLP-1R form. Potency, µM (series often up to 45.6 µM), hits mostly activators. 0.007% of 380,000 active. AID 624172
Target sequence (P43220 whole entry, looked up): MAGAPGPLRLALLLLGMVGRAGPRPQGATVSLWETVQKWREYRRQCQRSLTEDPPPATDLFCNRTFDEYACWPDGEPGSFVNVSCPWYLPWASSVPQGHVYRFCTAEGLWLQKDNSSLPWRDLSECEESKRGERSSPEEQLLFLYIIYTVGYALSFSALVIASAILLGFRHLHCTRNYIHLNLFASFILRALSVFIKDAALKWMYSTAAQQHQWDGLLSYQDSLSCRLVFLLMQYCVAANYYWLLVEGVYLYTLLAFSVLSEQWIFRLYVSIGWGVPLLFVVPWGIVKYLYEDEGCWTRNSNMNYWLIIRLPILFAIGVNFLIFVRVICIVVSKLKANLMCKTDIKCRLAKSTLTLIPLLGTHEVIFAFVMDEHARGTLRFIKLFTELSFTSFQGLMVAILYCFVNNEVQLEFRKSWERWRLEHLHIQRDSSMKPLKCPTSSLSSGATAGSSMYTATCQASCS
GLP1R inv ag: inverse agonists of human GLP-1 receptor; P43220; HEK293 GLP-1R CRE-luciferase, luminescence, 24 h; GLP-1R form is constitutively active; Potency, µM (highest dose often 38.3 µM), hits mostly inhibitors; 1.6% of 410,000 active; AID 624417; further: nearly all actives have a fitted effect of over 55% in size
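Assay principle: reduced luminescence from a cAMP-responsive reporter in HEK293 cells co-expressing a constitutively active GLP-1R. Conditions: 24 hr compound incubation, 37 deg C, 5% CO2.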
ATXN viability: cell viability loss in ATXN counter-screen; AID 651635; Potency, µM (highest dose often 56.7 µM), actives largely listed as cytotoxic; S2 cells (HEK-293 line with an ATXN2-luciferase reporter) viability, CellTiter-Fluor protease fluorescence, 24 h; 0.49% of 400,000 active; further: nearly all actives have a fitted effect of over 40% in size
HepG2 viability: counter-screen for TGF-b inhibitors: cytotoxicity in HepG2 cells | HepG2 CAGA-GFP viability, ATP luminescence, 18 h | Potency, µM (doses to about 46.1 µM), most hits filed as cytotoxic | 0.76% of 410,000 active
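CellTiter-Glo luminescence gave cytotoxicity after 18 hours at 37 degrees C. The cells were HepG2 CAGA-GFP in 1% FBS DMEM, stimulated with 500 pg/mL TGF-beta after compound addition. %Activity was normalised to no-cell wells (complete cell-killing) and DMSO (no toxicity), and curves were fitted and classified.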
Of the large screens only hits and unclear results are named; the others gave an inactive call; ! = not active in a repeat. The list is not random: actives were taken first. Their share in the collection is about 3.7%. The call rests on the fitted dose curve; in most records, active means well fitted curve in the direction sought with a large enough effect; inconclusive means small, poorly fitted or top-dose-only effect, or another doubt; inactive means no such curve, though single readings can be large; an effect the other way counts as inactive or inconclusive.

O=C1C[C@H](c2ccc3ccccc3c2)N1S(=O)(=O)c1ccccc1[N+](=O)[O-]	none (no result: ATXN2 expr inh, GLP1R ag, GLP1R inv ag, ATXN viability)
COC(=O)C1=C(C)N(Cc2ccccc2)C(=S)N[C@H]1c1cccc(C(F)(F)F)c1	TGFb inhibitor inconclusive, GLP1R inv ag inconclusive, ATXN viability inconclusive
Cc1ccc(C)c(N2CCN(CC(=O)Nc3ccc4[nH]c(=O)[nH]c4c3)CC2)c1	none
CC(C)=CCC/C(C)=C/CC/C(C)=C/CC/C(C)=C/CC1=C(C)C(=O)c2ccccc2C1=O	TGFb inhibitor inconclusive
Cn1cc(CN(C(=O)Nc2ccccc2)C2CCCCC2)c2ccccc21	TGFb inhibitor inconclusive, ATXN2 expr inh inconclusive, GLP1R inv ag 10µM, ATXN viability inconclusive, HepG2 viability 15.8µM
Cc1ccc(S(=O)(=O)N2CCN(C(=O)c3ccco3)CC2)c(C)c1	ATXN viability inconclusive
CN1CCC(OC(c2ccccc2)c2ccc(Cl)cc2)C1 (stereo not drawn)	ATXN2 expr inh inconclusive, GLP1R inv ag 3.2µM
Cc1cccc(Nc2c3c(nc4ccccc24)CCC3)c1	TGFb inhibitor inconclusive, ATXN2 expr inh inconclusive, GLP1R inv ag inconclusive
COc1ccc(-c2nc(CN3CCC(C(=O)NCCCN4CCN(c5ccccc5F)CC4)CC3)c(C)o2)cc1OC	TGFb inhibitor inconclusive, GLP1R inv ag 10µM (no result: ATXN2 expr inh, GLP1R ag, ATXN viability)
Cc1ccc(Nc2cc(C)nc(-c3ccccc3O)n2)cc1	GLP1R inv ag inconclusive, ATXN viability inconclusive
CCCCNCCCOc1ccc(C)cc1Br	GLP1R inv ag inconclusive, ATXN viability inconclusive (no result: ATXN2 expr inh)
O=C1/C(=C/c2ccccn2)COc2ccccc21	none
O=C(CCNS(=O)(=O)c1ccccc1C(F)(F)F)NCCCSc1ccccc1	GLP1R inv ag 13µM
Cc1ccc(-n2c(=O)c3c(c4cc(C)ccc4n3C)n(CC(=O)NCCC3=CCCCC3)c2=O)cc1	none (no result: GLP1R ag)
O=C(c1ccc(Cl)nc1)c1cccs1	none
COc1ccc(-c2cc(C(F)(F)F)nc(SCC(=O)N3CCCCC3)n2)cc1OC	none
COC(=O)c1c(NC(=O)C(Cl)Cl)sc2c1C(C(=O)OC)CC2 (stereo not drawn)	TGFb inhibitor 11.2µM, GLP1R inv ag inconclusive (no result: ATXN2 expr inh)
O=C(c1ccccc1)N1N=C(c2ccc(F)cc2)CC1c1ccc(F)cc1 (stereo not drawn)	GLP1R inv ag 10µM
COc1c(OC(C)=O)ccc(/C=C/c2ccc3cccc(OC)c3n2)c1[N+](=O)[O-]	GLP1R inv ag inconclusive
Cc1nc(N2CCN(c3ccccn3)CC2)c2c(C)c(C(=O)Nc3ccc(Cl)cc3)sc2n1	none (no result: ATXN2 expr inh)
COc1ccccc1-c1cc2nc(-c3ccccc3)cc(N3CCN(C(=O)c4ccoc4)CC3)n2n1	TGFb inhibitor inconclusive, ATXN2 expr inh inconclusive, GLP1R inv ag inconclusive, ATXN viability inconclusive
Cc1ccc(S(=O)(=O)Nc2ccc(-c3csc(-c4ccccc4)n3)cc2)cc1	TGFb inhibitor inconclusive, GLP1R inv ag inconclusive, ATXN viability inconclusive, HepG2 viability 12.6µM
Cc1ccc(-c2nn3c(C)nnc3s2)cc1NC(=O)c1ccc(-c2cccc(Cl)c2)o1	TGFb inhibitor inconclusive, ATXN2 expr inh inconclusive, GLP1R inv ag inconclusive, ATXN viability inconclusive
O=C(Nc1cccc(C(F)(F)F)c1)C(SCCO)c1ccccc1 (stereo not drawn)	GLP1R inv ag inconclusive
CC(C)CC(N)c1csc(NC(=O)Nc2ccccc2C(C)(C)C)n1 (stereo not drawn)	TGFb inhibitor 14µM, ATXN2 expr inh inconclusive, GLP1R inv ag inconclusive
COC(=O)c1ccccc1NC(=O)c1nc(S(=O)(=O)Cc2ccccc2)ncc1Cl	ATXN viability inconclusive (no result: ATXN2 expr inh)
CCC(=O)Nc1cccc(C(=O)OC)c1	none
O=C(NNC(=O)c1ccc(Oc2cc(Cl)cc(Cl)c2)o1)c1ccccc1	TGFb inhibitor 20µM, GLP1R inv ag inconclusive, ATXN viability inconclusive (no result: ATXN2 expr inh)
Nc1nc(=S)c2[nH]cnc2[nH]1	TGFb inhibitor inconclusive, ATXN2 expr inh 4µM!, ATXN viability inconclusive, HepG2 viability 1.4µM
CCCCNc1ccc2c3c(cccc13)C(=O)N(CCCC)C2=O	GLP1R inv ag 7.1µM (no result: ATXN viability)
COc1ccc(C2=C(C)C(=NCCCN3CCN(c4cc(C)ccc4C)CC3)NS2(=O)=O)cc1	TGFb inhibitor inconclusive, HepG2 viability 10µM (no result: ATXN2 expr inh, GLP1R ag, ATXN viability)
